Data taken from PubChem BioAssay.
Values without a mark were called inactive. Active and inactive are the calls of the source.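 How the source made its calls: active means inhibition above the hit cutoff set in the earlier primary screen (cut at about 27% in these data); inactive means the rest.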

What follows are compounds tested against Protein phosphatase methylesterase 1 (Homo sapiens) (UniProt Q9Y570) (assay: PME-1 inhibitor activity retest, confirmation, biochemical, fluorescence polarization, FP-Rh probe, triplicate (AID 2171;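 further: 0% = enzyme with DMSO and 100% = wells lacking PME-1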)). Conditions: recombinant PME-1, FP-Rh probe fluorescence polarization; at 5.9 µM; stronger effect = higher value.
Sequence of Protein phosphatase methylesterase 1 (Homo sapiens) (Q9Y570 whole entry, looked up): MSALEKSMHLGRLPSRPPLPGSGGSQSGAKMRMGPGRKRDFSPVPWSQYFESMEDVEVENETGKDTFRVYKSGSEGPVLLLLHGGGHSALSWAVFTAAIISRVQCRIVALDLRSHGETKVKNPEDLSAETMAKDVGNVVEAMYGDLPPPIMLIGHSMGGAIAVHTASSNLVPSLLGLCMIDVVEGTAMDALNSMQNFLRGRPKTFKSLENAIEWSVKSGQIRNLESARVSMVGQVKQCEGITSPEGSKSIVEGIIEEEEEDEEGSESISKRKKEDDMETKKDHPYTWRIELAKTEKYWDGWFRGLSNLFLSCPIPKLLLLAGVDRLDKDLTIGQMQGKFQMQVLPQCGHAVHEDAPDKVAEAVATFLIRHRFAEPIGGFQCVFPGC

For `COc1ccc(NC(=O)Nc2nnc(N3CCCCC3C)s2)cc1OC` (stereo unspecified), which inhibition is on record?
Its inhibition is 43.7% (active).

With `O=C1c2cccc3c([N+](=O)[O-])ccc(c23)C(=O)N1c1ccc(Cl)cn1` as the compound, how does the inhibition read?
The inhibition was 34.9% (active).

Which inhibition does the source give for `Cc1cc(C)c(NC(=O)COC(=O)c2cccc3c2C(=O)c2ccccc2C3=O)c(C)c1` here?
The inhibition was 42.1% (active).

With `Oc1ccc(Br)cc1-c1nc2cnccn2c1NC1CCCC1` as the compound, how does the inhibition read?
Its inhibition is 21.4%.

Which inhibition does the source give for `Oc1ccccc1-c1nc2c3ccccc3c3ccccc3c2[nH]1` here?
The inhibition was 21.4%.

Which inhibition does the source give for `Cc1cccc(OCCn2cc(/C=N/NC(=O)c3ccncc3)c3ccccc32)c1` here?
The inhibition was 2.22%.

How did the inhibition turn out when `Oc1[nH]c2ccccc2c1C=Nc1ccc2c(c1)OCO2` was run?
The inhibition was 23.6%.

For `COc1ccc(/C(C)=C2/SC(=S)N(CCC(=O)O)C2=O)cc1`, which inhibition is on record?
The inhibition was 4.27%.

How did the inhibition turn out when `O=c1cc(N2CCCCC2)c(-c2ccccc2)nn1Cc1c(Cl)cccc1Cl` was run?
The inhibition was 25.3%.

`Cc1[nH]c(N=Nc2ccccc2)nc1N=Nc1ccccc1` was tested. Which inhibition did it give?
Its inhibition is 55.2% (active).

How did the inhibition turn out when `COc1ccc(NC(=S)Nc2ccc3nsnc3c2)cc1` was run?
The inhibition was 24.3%.

How did the inhibition turn out when `O=C1[C@@H]2Cc3c([nH]c4ccccc34)C(c3ccccc3)N2C(=O)CN1C1CC1` (stereo partly specified) was run?
The inhibition was 5.42%.

`COc1cccc(N=Nc2c(=O)[nH]n3c(=O)c4c([nH]c23)CCC4)c1` was tested. Which inhibition did it give?
The inhibition was 36.8% (active).

How did the inhibition turn out when `CCOc1cc(/C=C2\N=C(SCC)SC2=O)cc([N+](=O)[O-])c1OC(C)=O` was run?
Its inhibition is 47.5% (active).

How did the inhibition turn out when `COc1cc2c(cc1NC(=O)Nc1ccccc1)oc1ccccc12` was run?
Its inhibition is -9.58%.

With `CCNc1c2c3c(cccc3n(C)c1=O)C(=O)c1ccccc1-2` as the compound, how does the inhibition read?
The inhibition was 80.2% (active).
